# In the supplement of paper PMC6555819:
# Key:
# Experiment in all cases: PBM binding z-score (relative to random genomic background probes); higher = stronger binding; sequences stand for … in GC…GCGATTGACAGCGTAGAATGAAGG
# [1] = tested on: FXR:RXRa (NR concentration 270 nM, RXRa partner concentration 90 nM)
# Method in brief: (§1)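 Each nuclear receptor dimer, without ligand, was incubated for 1 h on custom Agilent 4×180K protein-binding microarrays. Binding was detected with antibodies against each partner (one per run), and scanned fluorescence was regression-normalized. The binding z-scores are referenced to random human genomic background probes.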
# [2] = tested on: LXRa:RXRa (NR concentration 270 nM, RXRa partner concentration 90 nM)
# Method in brief: as §1
# [3] = tested on: LXRa homodimer (NR concentration 270 nM)
# Method in brief: as §1
# [4] = tested on: LXRb:RXRa (NR concentration 270 nM, RXRa partner concentration 90 nM)
# Method in brief: as §1
# [5] = tested on: LXRb homodimer (NR concentration 270 nM)
# Method in brief: as §1
# [6] = tested on: PPARa:RXRa (NR concentration 270 nM, RXRa partner concentration 90 nM)
# Method in brief: as §1
# [7] = tested on: PPARg:RXRa (NR concentration 180 nM, RXRa partner concentration 90 nM)
# Method in brief: as §1
# [8] = tested on: PPARg:RXRa 270nM:90nM, anti-RXR (NR concentration 270 nM, RXRa partner concentration 90 nM)
# Method in brief: as §1
# [9] = tested on: PPARg:RXRa 30nM:10nM, anti-RXR (NR concentration 30 nM, RXRa partner concentration 10 nM)
# Method in brief: as §1
# [10] = tested on: PPARg:RXRa 90nM:30nM, anti-RXR (NR concentration 90 nM, RXRa partner concentration 30 nM)
# Method in brief: as §1
Sequence,PBM binding z-score [1],PBM binding z-score [2],PBM binding z-score [3],PBM binding z-score [4],PBM binding z-score [5],PBM binding z-score [6],PBM binding z-score [7],PBM binding z-score [8],PBM binding z-score [9],PBM binding z-score [10]
CGAACTAGGTCAGAAAAGGACAGTGAAGGATGAT,1.84,0.723,-0.125,0.338,-0.514,2.87,4.64,4.06,1.43,3
CCTACTGGGGCAGAAAGGTTACCATACCATCCGG,0.253,0.567,0.201,0.837,-0.839,2.14,2.05,2.74,0.989,2.22
GCTGCTAGGTCAGGTTGGGCAGCTAACGGGTACG,1.01,0.624,-0.384,0.136,-0.285,0.991,0.332,0.824,-0.181,0.136
CTCGAGAGGTCGGTTGAGGTGAGTATACGGATAA,2.48,1.8,-0.0602,2.2,-0.474,2.93,0.425,0.591,-0.178,0.092
CCAGACAGGTGAGAACGTAACTCAGCCTCGATTA,-0.0139,-0.0409,0.178,0.22,-0.463,0.136,0.444,-0.545,-0.231,-0.422
CCTTACGGGTCACTGACAGGTTATAACATTTGGA,5.58,4.49,0.519,3.76,0.0468,5.18,4.66,4.61,1.74,3.38
ATCGAAAGGTCGAGGTGAGTAAAGAGAAAGGGAA,4.14,3.26,0.0324,2.59,0.664,4.57,3.27,3.83,1.09,2.5
CTACCAAGGTGAACAAGGTCGTAGATTACTATTC,1.44,1.27,-0.0649,1.62,-0.766,2.66,1.19,1.36,0.159,0.588
AGAATAAGGTTACCAAAGATCAGGGAAACGCTTG,1.76,5.91,0.165,2.57,-0.0188,2.93,1.84,2.41,0.732,1.67
CTACCAAGGTGAGCAAGGTCGTTGATTACTATTC,0.474,0.615,-0.2,0.949,-0.778,1.59,0.312,0.556,-0.319,-0.252
CGAACTAGGTCAATGACAGGACAGTGAATAGTAA,2.8,2.36,0.289,1.59,0.0362,4.34,7.1,6.02,3.52,5.51
ATCTCTAGGTAAAAGTTCATTGAATCCCGAGGAT,2.13,3.38,4.04,2.13,1.06,4.7,8.45,7.53,7.5,8.69
TAGCCTAGGTCATTGGGACAGTATAGTACGCATC,4.69,3.35,0.922,2.45,0.648,3.84,3.81,3.69,1.27,2.57
TCGAGTAGGTTAGGGGCATTCACAATGGCGTCGA,0.495,0.167,-0.286,0.973,-0.112,1.38,1.01,1.84,1.59,1.94
TCGAGTAGGTTAGGCGGGGCATTCAGCCAACATA,0.223,0.211,-0.616,0.946,0.912,0.687,-0.0188,0.886,0.825,0.705
TCTATTCGTTGAAGGGCAACCGACGAGTCCGTTT,0.909,1.05,0.235,1.05,0.752,1.25,0.0836,2.42,3.64,3.2
TAGCCTAGTTCAGATCGGGCCAGTATACGCTATA,-0.29,-0.351,-0.598,-0.308,-0.592,-0.113,-0.019,-0.325,-0.538,-0.475
ATATTTAGGTTATCGGGTCATTCAGTTTGCGCAT,3.46,3.38,3.11,3.44,2.37,4.75,5.55,5.51,3,4.66
TGAATGAGGATAAAGATCAGGGAACGTGGCGTCG,0.0362,-0.419,-0.157,-0.514,-0.0964,1.03,1.87,3.78,2.17,3.5
AGAATGAGGTTATACGTAGATCAGAGAAGAAAGT,2.4,1.86,0.0397,1.57,0.2,3.2,2.36,2.1,0.792,1.45
ACTCTTAGTTGACTTAGGGCAACCGATACGACGC,0.556,0.443,0.285,0.398,0.941,0.448,0.905,0.0993,0.38,0.299
TGGAGTAGGTTACCAATGGGGCATTCAGCTTTCT,-0.0639,1.5,-0.0874,1.12,0.179,1.61,1.8,2.14,0.743,1.59
TCTGCTATGTCAGTTGGTCAGCTAACGAGCTGCC,-0.167,-0.237,-1.15,-0.392,-0.0439,-0.108,-0.623,0.446,0.854,0.78
TAGCCTAGGTCAGATCGGGCCAGTATACGCTATA,1.61,1.09,-0.264,0.666,-0.213,1.7,0.85,0.845,-0.133,0.327
